Records with an inconclusive call do not appear. Activity calls are given as the source filed them. Calls follow the shape of the dose curve; as a rule, active = well fitted cell-killing curve with a large enough effect; inconclusive = small, poorly fitted or top-dose-only effect, or effect the other way; inactive = no such curve, though single readings can be large or run the other way.
Potency is read from the fitted curve at half-maximal effect.

The subject of this assay is JEG-3. Nature of the assay: Confirmatory qHTS for gynecologic anti-cancer compounds from libraries of approved drugs and bioactive compounds. Also: nearly all actives have a fitted effect of over 55% in size. Conditions: gynecologic cancer cell panel viability, ATPlite luminescence, 48 h; series mostly up to 57.6 µM. Summed up: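 Seeding 1,000 cells per well preceded overnight (16 h) attachment, after which 48 h drug treatment across 57.5 uM–0.977 nM (11 points) was applied. Remaining cellular ATP, detected by ATPlite luminescence, defined IC50.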
On the technique in general: Quantitative high-throughput screening tests each substance at several concentrations.
In the case of `CCC(=O)O[C@H]1CC[C@H]2[C@@H]3CCC4=CC(=O)CC[C@]4(C)[C@H]3CC[C@]12C`, the Potency result was “inactive”.
`C[C@]12CC[C@H]3[C@@H](CCC4=CC(=O)CC[C@@H]43)[C@@H]1CC[C@@H]2OC(=O)CCc1ccccc1`: the Potency entry is “inactive”.
Take `CCOc1ccccc1-n1c(C(C)N2CCN(C(=O)COc3ccc(Cl)cc3)CC2)nc2ccccc2c1=O` (centres undefined): the Potency is 10900 nM (active).
`C[C@H]1CCC/C=C/C2C[C@H](O)C[C@H]2[C@H](O)/C=C/C(=O)O1` (some centres undefined): the Potency was 344 nM (active).
The value for `CCN1CCN(C(=O)Cc2ccc(Nc3ncc(F)c(Nc4ccc(C(=O)Nc5ccccc5Cl)cc4)n3)cc2)CC1` was “inactive”.
For `C=C(C)[C@H]1Cc2c(ccc3c2O[C@@H]2COc4cc(OC)c(OC)cc4[C@@H]2C3=O)O1`, the Potency was 27.3 nM (active).
Take `C/C=C(/C)C(=O)O[C@H]1C(C)=C2[C@H]([C@@H]1OC(=O)CCCCCCC)[C@@](C)(OC(C)=O)C[C@H](OC(=O)CCC)[C@@]1(O)[C@H]2OC(=O)[C@@]1(C)O`: the Potency is 54.4 nM (active).
The value for `Cc1sc2c(c1C)C(c1ccc(Cl)cc1)=NC(CC(=O)OC(C)(C)C)c1nnc(C)n1-2` (centres undefined) was 1930 nM (active).
Regarding `O=C(O)Cc1ccccc1`, the Potency result is “inactive”.

The record behind these values is PubChem BioAssay AID1345085 (National Center for Advancing Translational Sciences (NCATS), 2018).
